Measured values from PubChem BioAssay (NCI).
Compounds without any hit were thinned out: in the full panel of roughly 79,000, 15% have a hit. The source made the active and inactive calls. Rule as the data show it: active = growth inhibition above about 70%; inactive = the rest. Where a SMILES comes first, the peptide text is derived from it. The star is where a group is joined. Cbz = O=C(OCc1ccccc1)*

How the values were obtained:
[1] = NCI Yeast Anticancer Drug Screen. Data for the rad50 strain (AID 155);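 also: 0% = growth of vehicle-only cultures of the same strain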; conditions: S. cerevisiae rad50 strain growth inhibition, active compounds read high
Procedure, shortened: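 Relative growth inhibition (compound vs vehicle) was measured in yeast with a defined repair-gene alteration.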

[2] = NCI Yeast Anticancer Drug Screen. Data for the mec2-1 strain (AID 157); conditions: S. cerevisiae mec2-1 strain, active compounds read high
Procedure, shortened: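 Each compound was tested on mec2-1 yeast, a strain altered in DNA damage repair or cell cycle control. Growth inhibition is reported relative to vehicle.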

[3] = NCI Yeast Anticancer Drug Screen. Data for the sgs1 mgt1 strain (AID 161);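 also: 0% = growth of cultures given vehicle only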; conditions: S. cerevisiae sgs1 mgt1 strain, active compounds read high
Procedure, shortened: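 Read-out: growth inhibition vs vehicle controls. Cells: mutant yeast strain deficient in DNA damage repair.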

[4] = NCI Yeast Anticancer Drug Screen. Data for the cln2 rad14 strain (AID 165);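 also: 0% = growth equal to vehicle treated cultures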; conditions: S. cerevisiae cln2 rad14 strain, active compounds read high
Procedure, shortened: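 Test compounds were added to cln2 rad14 yeast cultures; inhibition of growth was then determined by comparison with vehicle treatment.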

[5] = NCI Yeast Anticancer Drug Screen. Data for the bub3 strain (AID 167); conditions: S. cerevisiae bub3 mutant strain, active compounds read high
Procedure, shortened: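 Screening used yeast with an engineered genetic alteration affecting cell cycle control. Compound-exposed cultures were compared with vehicle cultures, and reduced growth was taken as inhibition.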

[6] = NCI Yeast Anticancer Drug Screen. Data for the mlh1 rad18 strain (AID 175); conditions: S. cerevisiae mlh1 rad18 strain growth inhibition, active compounds read high
Procedure, shortened: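 Inhibition values reflect reduced growth of mutant yeast versus vehicle-treated controls following compound exposure; the mutations affect DNA damage repair.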

[7] = at 5.0 µM (retest, dose inferred, filed as 0.5)
[8] = at 50.0 µM (retest, dose inferred, filed as 5.0)

Measured: growth inhibition

c1ccc(SSc2ccccc2)cc1
active: [3]; at 50.0 µM 77% | [6]; at 50.0 µM 87.7%
inactive: [1]; [7] -6% | [1]; [8] 64% | [1]; at 50.0 µM 47.3% | [2]; [7] -38% | [2]; [8] 18% | [2]; at 50.0 µM 20.7% | [3]; [7] 0% | [3]; [8] 25% | [4]; [7] 1% | [4]; [8] 3% | [4]; at 50.0 µM 18.9% | [5]; [7] 38% | [5]; [8] 20% | [5]; at 50.0 µM 26.7% | [6]; [7] -2% | [6]; [8] 50%

Cc1ccc(C(OS(=O)(=O)c2ccc(C)cc2)C(F)(F)F)cc1 (stereo not given)
inactive: [1]; [7] -1% | [1]; [8] -2% | [1]; at 50.0 µM 62.6% | [2]; [7] -11% | [2]; [8] -1% | [2]; at 50.0 µM 52.5% | [3]; [7] -4% | [3]; [8] -13% | [4]; [7] 3% | [4]; [8] -2% | [4]; at 50.0 µM 15.1% | [5]; [7] 0% | [5]; [8] 37% | [5]; at 50.0 µM 1.7% | [6]; [7] 19% | [6]; [8] 2% | [6]; at 50.0 µM 66.2%
active: [3]; at 50.0 µM 72.9%

CCOc1ccc2c(c1)CCC1C2CCC2(C)CC(O)CC12 (stereo not given)
active: [1]; [8] 98% | [1]; at 50.0 µM 97.7% | [2]; at 50.0 µM 97.5% | [3]; [8] 99% | [4]; [8] 82% | [4]; at 50.0 µM 98.6% | [5]; at 50.0 µM 98.1% | [6]; [8] 99% | [6]; at 50.0 µM 98.6%
inactive: [1]; [7] 11% | [2]; [7] 3% | [2]; [8] 67% | [3]; [7] 22% | [3]; at 50.0 µM 54% | [4]; [7] -18% | [5]; [7] -4% | [5]; [8] -3% | [6]; [7] 14%

CCN(CC)CCCNc1c2c(Cl)cc(Cl)cc2nc2nc(=O)[nH]c(C)c12
inactive: [1]; [7] 9% | [1]; [8] 12% | [1]; at 50.0 µM 8.75% | [2]; [7] 8% | [2]; [8] 16% | [2]; at 50.0 µM 0.9% | [3]; [7] -28% | [3]; [8] 6% | [3]; at 50.0 µM 8.8% | [4]; [7] -13% | [4]; [8] 4% | [4]; at 50.0 µM 39% | [5]; [7] -19% | [5]; [8] 8% | [5]; at 50.0 µM 34.5% | [6]; [7] 7% | [6]; [8] 17% | [6]; at 50.0 µM 42.2%

Clc1c(Cl)c(Cl)c(SC2C3CC4C(C3)C42)c(Cl)c1Cl (stereo not given)
active: [1]; [8] 98% | [1]; at 50.0 µM 98.3% | [2]; [8] 99% | [2]; at 50.0 µM 98.8% | [3]; [8] 97% | [3]; at 50.0 µM 98.8% | [4]; [8] 97% | [4]; at 50.0 µM 97.9% | [5]; [8] 91% | [5]; at 50.0 µM 98% | [6]; [8] 97% | [6]; at 50.0 µM 98.4%
inactive: [1]; [7] 31% | [2]; [7] 23% | [3]; [7] 27% | [4]; [7] 12% | [5]; [7] 7% | [6]; [7] 21%

Cc1c2ccccc2c(C)c2c1cc(F)c1ccccc12
inactive: [1]; [7] 32% | [2]; [7] 43% | [3]; [7] 46% | [4]; [7] 34% | [5]; [7] 21% | [6]; [7] 55%
active: [1]; [8] 88% | [1]; at 50.0 µM 96.1% | [2]; [8] 92% | [2]; at 50.0 µM 97.3% | [3]; [8] 94% | [3]; at 50.0 µM 96.4% | [4]; [8] 91% | [4]; at 50.0 µM 94.5% | [5]; [8] 90% | [5]; at 50.0 µM 94.8% | [6]; [8] 89% | [6]; at 50.0 µM 93.8%

Cc1ccc(/C=C/C(=O)/C=C/c2ccc(C)o2)o1
inactive: [1]; [7] 50% | [1]; at 50.0 µM 65.8% | [2]; [7] 45% | [3]; [7] 49% | [4]; [7] 42% | [4]; at 50.0 µM 39% | [5]; [7] 47% | [5]; [8] 68% | [6]; [7] 62%
active: [1]; [8] 97% | [2]; [8] 99% | [2]; at 50.0 µM 71.3% | [3]; [8] 97% | [3]; at 50.0 µM 75% | [4]; [8] 81% | [5]; at 50.0 µM 75% | [6]; [8] 98% | [6]; at 50.0 µM 92.4%

CCOC(=O)CNC(=O)CNC(=O)CNC(=O)OCc1ccccc1 (Cbz-Gly-Gly-Gly-OEt)
inactive: [1]; [7] -9% | [1]; [8] -3% | [1]; at 50.0 µM 7.6% | [2]; [7] -11% | [2]; [8] -3% | [2]; at 50.0 µM -0.7% | [3]; [7] -7% | [3]; [8] 4% | [3]; at 50.0 µM -12.2% | [4]; [7] -62% | [4]; [8] -4% | [4]; at 50.0 µM 38.5% | [5]; [7] -7% | [5]; [8] 42% | [5]; at 50.0 µM 13.8% | [6]; [7] 1% | [6]; [8] -13% | [6]; at 50.0 µM 14.2%

O=[N+]([O-])c1ccc(O)c(-c2ccccc2)c1
inactive: [1]; [7] 3% | [2]; [7] -31% | [3]; [7] 6% | [4]; [7] 6% | [5]; [7] -2% | [6]; [7] 5%
active: [1]; [8] 99% | [1]; at 50.0 µM 99.3% | [2]; [8] 99% | [2]; at 50.0 µM 99.7% | [3]; [8] 99% | [3]; at 50.0 µM 98.8% | [4]; [8] 99% | [4]; at 50.0 µM 98.7% | [5]; [8] 98% | [5]; at 50.0 µM 99.2% | [6]; [8] 99% | [6]; at 50.0 µM 99.2%

CCCCCCCCCCCC(=O)c1c(O)c2ccccc2oc1=O
active: [3]; at 50.0 µM 71.2%
inactive: [1]; [7] 6% | [1]; [8] -4% | [1]; at 50.0 µM 54.1% | [2]; [7] 45% | [2]; [8] 28% | [2]; at 50.0 µM 44.4% | [3]; [7] 21% | [3]; [8] -8% | [4]; [7] -14% | [4]; [8] -7% | [4]; at 50.0 µM 22.3% | [5]; [7] 0% | [5]; [8] -21% | [5]; at 50.0 µM 43.8% | [6]; [7] -4% | [6]; [8] -4% | [6]; at 50.0 µM 68%
